From the supplement of paper PMC6555819

Experiments:
Assay in all cases: PBM binding z-score (relative to random genomic background probes); higher = stronger binding; sequences stand for … in GC…GCGATTGACAGCGTAGAATGAAGG
[1] = tested on: PPARg:RXRa DBDmut IVT, anti-RXR (DBD mutation: RXRa K156A/R161A, NR concentration 270 nM, RXRa partner concentration 90 nM)
How it was run: (§1)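 On custom Agilent 4×180K arrays, double-stranded probes with 34-nt variable regions carried direct-repeat seeds, single-nucleotide variants, half-site ablations or random human genomic background. Ligand-free nuclear receptor dimers were applied for 1 h, and binding was read with antibodies against each partner (one per run). Binding z-scores come from regression-normalized fluorescence, with the random background probes as reference.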

[2] = tested on: PPARg:RXRa IVT, anti-PPARg (NR concentration 270 nM, RXRa partner concentration 90 nM)
How it was run: as §1

[3] = tested on: PPARg DBDmut:RXRa IVT, anti-PPARg (DBD mutation: PPARg1 K132A/R137A, NR concentration 270 nM, RXRa partner concentration 90 nM)
How it was run: as §1

[4] = tested on: PPARg DBDmut IVT, anti-PPARg (DBD mutation: PPARg1 K132A/R137A, NR concentration 270 nM)
How it was run: as §1

[5] = tested on: PPARg homodimer (NR concentration 180 nM)
How it was run: as §1

[6] = tested on: PXR:RXRa (NR concentration 270 nM, RXRa partner concentration 90 nM)
How it was run: as §1

[7] = tested on: PXR homodimer (NR concentration 270 nM)
How it was run: as §1

[8] = tested on: RARa:RXR (NR concentration 270 nM, RXRa partner concentration 90 nM)
How it was run: as §1

[9] = tested on: RARa homodimer (NR concentration 270 nM)
How it was run: as §1

[10] = tested on: RARb:RXRa (NR concentration 270 nM, RXRa partner concentration 90 nM)
How it was run: as §1

Sequence | PBM binding z-score [1] | PBM binding z-score [2] | PBM binding z-score [3] | PBM binding z-score [4] | PBM binding z-score [5] | PBM binding z-score [6] | PBM binding z-score [7] | PBM binding z-score [8] | PBM binding z-score [9] | PBM binding z-score [10]
AGAACGAGGGCACGCCGAGTTGATAGCAGAGTAG | 3.84 | 4.08 | 0.68 | -0.645 | 0.0729 | 1.38 | 0.119 | 0.82 | -0.438 | 2.57
TCTTGTAGATCAGCAGGAGGTTAAGAAAGATCGA | 1.2 | 0.727 | 0.985 | 0.0884 | -0.244 | 0.907 | -0.404 | 0.574 | -0.978 | 0.468
GATACAGGGTCAAGGCCAGGGTACGCGTATTGAT | 1.85 | 4.19 | 0.695 | 0.43 | 3.1 | 4.32 | 0.122 | 5.19 | 0.648 | 4.5
AGTAAAAGTTCATCTAGGTAACGTAAGATATGCT | 0.423 | 2.83 | 1.21 | 1.83 | 2.75 | 4.52 | 3.57 | 3.39 | 1.46 | 4.72
ATCTCTAGGTATAGATAGTTCAGTGAATGCAAAT | -0.0574 | 0.416 | 1.48 | 1.36 | 0.546 | 0.877 | 0.855 | 0.453 | 0.807 | 0.415
AGTCAAAGTTAATCTAGGTAACGTAAGATATGCT | 2.39 | 4.39 | 1.49 | 1.19 | -0.261 | -0.201 | 0.136 | 0.155 | 0.301 | 0.39
CCTATTAGTTGACCTTAAGGGCAACCGAAGCTCG | 1.43 | 2.7 | 1.27 | 0.764 | 3.46 | 4.4 | 1.93 | 5.12 | 2.39 | 3.64
CAAACTAGGTCACCGGACGGTCAAAGTCCGCATG | 8.62 | 8.82 | 3.09 | 1.22 | 4.69 | 2.54 | 0.265 | 3.73 | 0.94 | 4.7
ATCTCTAGGTAAGACTCAGTTCAGTGCAGAACGC | 1.92 | 1.08 | 0.985 | 1.26 | 1.53 | 1.14 | 1.56 | 0.346 | 1.16 | 0.33
GTACCAAGGTGAATATGTCGTTGATGAGTAGGCG | 1.28 | 1.95 | 0.633 | 0.3 | 1.32 | -0.126 | 0.282 | 0.44 | 0.46 | 1.22
TCTAGCAGGCCAGAGGGTGACTCAAGAGGTACGG | 0.764 | 0.183 | -1.35 | -1.1 | -0.406 | -0.274 | -0.839 | -0.247 | -1.15 | 0.306
CAGCTTAGGTCAGGGCCAGTATAGGAGGAACGTT | 1.28 | 0.782 | -0.279 | -1.2 | 1.34 | 0.726 | 0.0136 | 1.68 | 0.556 | 3.79
CCTACTGGGCCATTCAGAGTTCATTGATCATATG | 4.56 | 3.73 | -0.222 | 0.266 | 0.849 | 4.72 | 8.94 | 1.75 | -0.457 | 1.82
ATCTCTAGGTAAGACTTAGTTCAGTGAAGAACGC | 1.88 | 1.57 | 0.722 | 0.771 | 1.4 | 0.684 | 0.67 | 0.614 | 1.01 | 0.573
CCTCGGAAGACAGAAGGTCAGAGCTGTCCGCTTT | -0.276 | -0.376 | -1.12 | -1.96 | 1.82 | 1.38 | -0.0252 | 1.89 | 0.512 | 2.33
CTACCACGGTGAACAAGGTCGTTGATTACTATTC | 0.771 | 0.788 | -0.025 | -0.267 | 0.744 | 1.44 | 1.01 | 1.15 | 0.251 | 0.76
TCTGGTAGGTCAACGATGGTCAGCTAATCTGCTA | 5.2 | 5.77 | 1.81 | 0.722 | 2.39 | 2.25 | 0.21 | 2.78 | 0.843 | 4.16
AATACAGGCTCATCGTAGGCCAGAGTACGCACAG | -0.148 | -0.0891 | 0.24 | -0.0374 | -0.257 | -0.568 | -0.37 | -0.622 | 0.466 | -0.11
CCTAGCAGGCCAATCTGGGTCTCTCAAGGCTTGA | 1.89 | 1.97 | -0.916 | -2.13 | -1.06 | -0.821 | -0.804 | -0.353 | -0.835 | 0.0483
CCAGACAGGTGAAACGTAACTCAGTCTGGTACGC | 2.48 | 0.769 | -0.823 | -0.558 | 0.378 | -0.325 | -0.322 | 0.0493 | 0.128 | 0.621
CCGACTGGGGCAGAAAGATTACCATACCATCCGG | 1.53 | 0.903 | -0.59 | -1.13 | -0.627 | -0.737 | -0.227 | -0.36 | -0.0256 | 0.0416
TCGAGTAGGTTAGTCGGGGCATCCAGCCAACATA | 2.28 | 2.09 | -0.561 | 0.0213 | -0.139 | 0.0331 | -0.0889 | 0.263 | -0.138 | 0.628
CTCGAAAGGTCGTGTTCAGGTGAGTATACCAAAC | 0.51 | 1.95 | 0.275 | 1.56 | 1.51 | 3.14 | 0.411 | 3.85 | 0.304 | 3.78
ATCTCTAGGTAAAAGTTCATTGAATCCCGAGGAT | 1.93 | 3.85 | 1.8 | 0.918 | 1.37 | 3.67 | 3.67 | 2.6 | 0.624 | 2.84
